Data taken from PubChem BioAssay (EPA / NIEHS).
Active and inactive are the calls of the source. The calls were made as follows: active = hit-call score of the fitted dose curve at least 0.9, where 1 is the maximum; inactive = score below 0.9.

The molecules below were run against Transcription factor Sp1 (Homo sapiens) (UniProt P08047) (assay: ATG_Sp1_CIS: Attagene CIS-FACTORIAL HepG2 Assay for human Specificity Protein 1 (Sp1) (AID 2282961)). Conditions: HepG2 Sp1 cis-reporter transcription, actives raise or lower the signal.
Method: ATG_CIS is a cell-based, multiplexed-readout assay that uses HepG2, a human liver cell line, with measurements taken at 24 hours after chemical dosing in a 24-well plate.ATG_Sp1_CIS is one of 52 assay component(s) measured or calculated from the ATG_CIS assay. It is designed to make measurements of mRNA induction, a form of inducible reporter, as detected with fluorescence intensity signals by Reverse transcription polymerase chain reaction (RT-PCR) and Capillary electrophoresis technology.Data from the assay component ATG_Sp1_CIS was analyzed into 1 assay endpoint. This assay endpoint, ATG_Sp1_CIS, was analyzed with bidirectional fitting relative to DMSO as the negative control and baseline of activity. Using a type of inducible reporter, measures of mRNA for gain or loss-of-signal activity can be used to understand the reporter gene at the transcription factor-level as they relate to the gene SP1. Furthermore, this assay endpoint can be referred to as a primary readout, because this assay has produced multiple assay endpoints where this one serves a reporter gene function. To generalize the intended target to other relatable targets, this assay endpoint is annotated to the dna binding intended target family, where the subfamily is zinc finger.
Human liver HepG2 cells are transiently transfected with multiple reporter transcription units (MRTUs) in 6-well plates using FuGene 6 reagent (Roche; 3 ml FuGene/1 mg DNA). The MRTU constructs are regulated by a cis-regulating element (promoter). […] A major difference between the CIS and TRANS system is that in CIS activities of endogenous TFs are measured, whereas the TRANS assay evaluates changes in activities of exogenous, chimeric NR-Gal4 proteins. […] At the end of 24 hour incubation, total RNA was isolated using TriZol reagent (Invitrogen). The isolated RNA is then reverse-transcribed using oligo(dT) primer and Mo-MLV reverse transcriptase (Invitrogen) with DNAse I (Ambion) treatment for 30 min. The one-tenth of the produced cDNA was amplified by PCR using Taq DNA polymerase (Invitrogen) and two reporter sequence-specific primers. The PCR products were fluorescently labeled by primer extension with 6-arboxyfluorescein (6-FAM) 5'-labeled reporter sequence-specific primer (2 min at 95 C, 20 s at 68 C and 10 min at 72 C) and these products were digested with 5U of HpaI (New England Biolabs) for 2h at 37 C. The fragments were purified using Qiaquick PCR columns (Qiagen), analyzed on an ABI 3130xL genetic analyzer (Applied Biosystems) with peak positions identified by using a set of X-rhodamine (ROX)-labeled MapMarker1000 molecular weight standards (BioVentures). The raw capillary electrophoresis data was processed using Attagraph software (Attagene).

Chain of Transcription factor Sp1 (Homo sapiens) (P08047 whole entry, looked up): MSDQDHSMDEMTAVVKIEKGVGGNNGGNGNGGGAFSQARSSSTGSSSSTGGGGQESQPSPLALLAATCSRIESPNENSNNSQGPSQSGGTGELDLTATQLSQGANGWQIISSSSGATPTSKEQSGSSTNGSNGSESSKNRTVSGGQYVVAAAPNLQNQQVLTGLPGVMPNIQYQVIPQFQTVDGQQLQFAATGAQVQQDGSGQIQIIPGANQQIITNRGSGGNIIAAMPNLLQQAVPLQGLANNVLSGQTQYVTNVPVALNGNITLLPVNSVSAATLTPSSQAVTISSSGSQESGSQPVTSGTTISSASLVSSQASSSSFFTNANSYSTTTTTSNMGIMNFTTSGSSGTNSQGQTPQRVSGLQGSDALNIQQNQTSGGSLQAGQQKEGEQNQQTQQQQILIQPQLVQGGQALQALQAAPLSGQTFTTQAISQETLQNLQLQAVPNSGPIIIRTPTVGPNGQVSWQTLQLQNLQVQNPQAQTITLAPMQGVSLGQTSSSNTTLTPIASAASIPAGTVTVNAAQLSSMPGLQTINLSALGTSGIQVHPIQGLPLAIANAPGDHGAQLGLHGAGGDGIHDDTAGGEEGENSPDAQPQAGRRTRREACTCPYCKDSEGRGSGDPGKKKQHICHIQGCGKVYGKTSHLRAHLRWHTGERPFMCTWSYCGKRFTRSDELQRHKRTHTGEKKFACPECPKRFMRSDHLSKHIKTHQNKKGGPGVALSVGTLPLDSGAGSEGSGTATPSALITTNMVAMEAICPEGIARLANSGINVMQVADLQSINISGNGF

Row | SMILES | outcome | AC50
1 | CCN(CCC#N)c1ccc(N=Nc2c(Cl)cc([N+](=O)[O-])cc2Cl)cc1 | inactive | –
2 | CCN(CC)c1ccc(C(=O)c2ccccc2C(=O)O)c(O)c1 | inactive | –
3 | O=C(c1ccccc1)c1ccc(O)c(O)c1O | inactive | –
4 | FC(F)(F)C(=NOCC1OCCO1)c1ccc(Cl)cc1 | inactive | –
5 | CC(=O)[C@@]1(O)CC[C@H]2[C@@H]3C[C@H](C)C4=CC(=O)C=C[C@]4(C)[C@@]3(F)[C@@H](O)C[C@@]21C | inactive | –
6 | CC(CC=O)c1ccccc1 (stereo not given) | inactive | –
7 | CCCCCCOc1cc(C)c(O)c(C)c1C | inactive | –
8 | NC(=O)NNC(N)=O | inactive | –
9 | O=C1c2ccccc2C(=O)C1c1nc2ccccc2c(Br)c1O | inactive | –
10 | O=c1[nH]c(=O)c2[nH]c(=O)[nH]c2[nH]1 | inactive | –
11 | CC1(C)O[C@@H]2C[C@H]3[C@@H]4C[C@H](F)C5=CC(=O)C=C[C@]5(C)[C@@]4(F)[C@@H](O)C[C@]3(C)[C@]2(C(=O)CO)O1 | inactive | –
12 | C=CC=CC=CCCCCC | inactive | –
13 | CC(C)(C)c1ccc(N)cc1 | inactive | –
14 | CCCCC(CC)CCC(CC(C)C)OS(=O)(=O)O (stereo not given) | inactive | –
15 | O=C1CCCC(=O)O1 | inactive | –
16 | CCCOCCOCCOCCO | inactive | –
17 | COC(=O)C1=C(C)NC(C)=C(C(=O)OCC(C)C)C1c1ccccc1[N+](=O)[O-] (stereo not given) | inactive | –
18 | CCCCCCCCCCCCCCCC[n+]1ccccc1 | inactive | –
19 | CC(=O)Oc1ccc(C)cc1 | inactive | –
20 | CCCCC(CC)COC(=O)c1ccccc1O (stereo not given) | inactive | –

Row | SMILES | outcome | AC50
21 | C=CC(C)(CCC=C(C)C)OC(=O)CC(C)C (stereo not given) | inactive | –
22 | OC1OCCOC1O (stereo not given) | inactive | –
23 | CC(C)=CCCC(C)C=O (stereo not given) | inactive | –
24 | CCCCOCCOC(=O)COc1nc(Cl)c(Cl)cc1Cl | inactive | –
25 | CC(C)CC(O)Cc1ccccc1 (stereo not given) | inactive | –
26 | c1ccc(CCCc2ccncc2)cc1 | inactive | –
27 | O=[N+]([O-])C1(Br)COCOC1 | – | 50.2 µM (active)
28 | OCCN(CCO)c1ccccc1 | inactive | –
29 | O=S(=O)(O)c1ccc2cc(O)c(S(=O)(=O)O)cc2c1 | inactive | –
30 | Nc1ccc2cc3ccccc3cc2c1 | inactive | –
31 | CCCCCCCCC(=O)OCC | inactive | –
32 | CC(C)C1=CC2=CC[C@@H]3[C@](C)(CCC[C@@]3(C)C(=O)O)[C@H]2CC1 | inactive | –
33 | Cc1cccc(OCCOc2cccc(C)c2)c1 | inactive | –
34 | c1ccc2c(c1)ccc1ncccc12 | inactive | –
35 | NC(=O)c1ccccc1O | inactive | –
36 | CCCCCCCOC(=O)CCC | inactive | –
37 | O=c1cc[nH]c(=S)[nH]1 | inactive | –
38 | O=C(O)CC(C(=O)O)C(CC(=O)O)C(=O)O (stereo not given) | inactive | –
39 | COCc1c(C(C)C)nc(C(C)C)c(/C=C/[C@@H](O)C[C@@H](O)CC(=O)O)c1-c1ccc(F)cc1 | inactive | –
40 | c1ccc(CNCc2ccccc2)cc1 | inactive | –
